Holding throughout (experiment): NCI-60 one-dose screen, 48 h (100 = growth as untreated, 0 = no growth, -100 = all killed)
For assay [1], the system named is T-47D breast. The conditions noted are these: 10 µM unless noted.
Assay [2] relates to BT-549 breast. Conditions: 10 µM unless noted.
In assay [3] the test system is SW-620 colon. The conditions noted are these: 10 µM unless noted.
Assay [4] has as its system MCF7 breast. The conditions noted are these: 10 µM unless noted.
For assay [5], the system named is HCT-116 colon. The conditions noted are these: 10 µM unless noted.
The test system of assay [6] is KM12 colon. The conditions noted are these: 10 µM unless noted.
For assay [7], the system named is MDA-MB-435 melanoma. The conditions noted are these: 10 µM unless noted.
Assay [8] concerns HCC-2998 colon. The conditions noted are these: 10 µM.

This is part of a sample that, as a whole, favours compounds with a hit. Of some 83,000 tested, about 20% had one in any assay.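 Note: values are percent growth. 100 is the growth of untreated cells, values between 100 and 0 indicate rising inhibition; between -100 and 0 indicates cell death.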 Values without a mark were called inactive. Calls of active or inactive are those of the source. The calls were made as follows: active = growth percent below 10; inactive = the rest.

As for `COc1cc(N2CCC(N(C)C)CC2)ccc1Nc1ncc(Cl)c(Nc2ccccc2P(C)(C)=O)n1`, the growth in assay [1] is 56.2%; in assay [2], -14.1% (active); in assay [3], -1.28% (active); in assay [4], 33.1%; in assay [5], -19.6% (active); in assay [6], -1.59% (active).

For `CN(C)C1CCN(C(=O)c2ccc(NC(=O)Nc3ccc(-c4nc(N5CCOCC5)nc(N5CCOCC5)n4)cc3)cc2)CC1`, the growth is -45.3% [2.5 µM] (active) in assay [1]; -10.1% [2.5 µM] (active) in assay [2]; 8.13% [2.5 µM] (active) in assay [3]; 3.87% [2.5 µM] (active) in assay [4]; 12.8% [2.5 µM] in assay [5]; 5.58% [2.5 µM] (active) in assay [6].

Turning to `CC(C)=CCc1cc2c(cc1O)C1=C(C(=O)C3=C(C1=O)S(=O)(=O)CCN3)C(C=C(C)C)O2` (stereo not given), the growth is -2.63% (active) in assay [1]; -52.6% (active) in assay [7]; -18.9% (active) in assay [3]; -50.7% (active) in assay [4]; -24.8% (active) in assay [5]; -66% (active) in assay [8]. In addition, the growth in assay [6] was 13.6%.

Take `CCCCCc1ccc(C)cc1OC(=O)CCl`: the growth is 102% in assay [1]; 117% in assay [7]; 103% in assay [3]; 98% in assay [4]; 109% in assay [5]; 109% in assay [8]. Moreover, in assay [6], the growth is 106%.

Take `Cc1ccc(N)cc1CN1C(=O)c2ccccc2C1=O`: the growth is 110% in assay [1]; 106% in assay [7]; 108% in assay [3]; 108% in assay [4]; 93.4% in assay [5]; 104% in assay [8]. Moreover, the growth in assay [6] was 111%.

Take `CNC(=O)CN1CCC(Oc2cc3c(Nc4cccc(Cl)c4F)ncnc3cc2OC)CC1`: the growth in assay [1] was -11.2% (active); in assay [7], 98.2%; in assay [3], 71.5%; in assay [4], 51.1%; in assay [5] it was 54.7%; in assay [8], 83.2%. Moreover, the growth in assay [6] is 81.4%.

As to `CCCCCCCCCNCCCCCCCCC`, the growth is 57.7% in assay [1]; 47.6% in assay [7]; 41.5% in assay [3]; 13.4% in assay [4]; 20.2% in assay [5]; 23.8% in assay [8]. The growth in assay [6] was 22.6%.

As for `NC(=O)N1N=C(c2ccc(Cl)cc2)CC1c1cn(-c2ccccc2)nc1-c1ccc(Cl)cc1` (stereo not given), the growth is 45.6% in assay [1]; 98.9% in assay [2]; 84.8% in assay [3]; 63.7% in assay [4]; 31.9% in assay [5]; 78.6% in assay [8]. Further, the growth in assay [6] was 62.7%.

Consider `O=c1sn(-c2cccc3ccccc23)c(=O)n1Cc1ccccc1`, for which the growth was 91.5% in assay [1]; 110% in assay [2]; 110% in assay [3]; 103% in assay [4]; 88.1% in assay [5]; 110% in assay [8]. Further, in assay [6], the growth was 104%.

Take `CC(=O)C1=C(C)NC(SCc2nnc(-c3ccc(C)cc3)o2)=NC1c1ccc(F)cc1` (stereo not given): the growth is 74.4% in assay [1]; 107% in assay [7]; 110% in assay [3]; 95.4% in assay [4]; 93.6% in assay [5]; 104% in assay [8]. The growth in assay [6] is 100%.

For the compound `O=S1(=O)OC(c2ccc(O)c(Cl)c2)(c2ccc(O)c(Cl)c2)c2ccccc21`, the growth in assay [1] was 97.2%; in assay [7], 113%; in assay [3], 100%; in assay [4], 104%; in assay [5], 99.8%; in assay [8], 103%. For the same compound, the growth in assay [6] was 103%.

With `COc1ccc(C(=O)c2cc(OC)c(OC)c(OC)c2)cc1/C=C/C(=O)c1ccc(F)cc1`, the growth in assay [1] was 67.3%; in assay [7], 60.5%; in assay [3], 9.38% (active); in assay [4], 19.6%; in assay [5], 1.33% (active); in assay [8], 97.1%. In addition, the growth in assay [6] was 39.8%.

As for `CC(C)CC(=O)Nc1n[nH]c2c1CN(C(=O)C1CCN(C)CC1)C2(C)C`, the growth is -3% (active) in assay [1]; 12% in assay [7]; 9.91% (active) in assay [3]; 3.99% (active) in assay [4]; 2.94% (active) in assay [5]; 13.1% in assay [8]. Further, the growth in assay [6] is 9.26% (active).

For `CC(=O)C1CC(C)CCC1C(C)C` (stereo not given), the growth in assay [1] was 71.9%; in assay [7] it was 121%; in assay [3], 106%; in assay [4], 85.3%; in assay [5], 61.6%; in assay [8] it was 104%. Moreover, the growth in assay [6] is 98%.

Take `CN1[C@@H]2CC[C@H]1/C(=C\c1ccccc1)C1=C2[C@@H](c2ccccc2)C(C#N)=C(N)O1`: the growth in assay [1] is 58.6%; in assay [7], 98.5%; in assay [3] it was 98.2%; in assay [4] it was 85.2%; in assay [5] it was 49.9%; in assay [8] it was 87.7%. Further, in assay [6], the growth is 85.3%.

For `Cc1cc(Nc2ncc(Cl)c(Nc3ccccc3S(=O)(=O)C(C)C)n2)c(OC(C)C)cc1C1CCNCC1`, the growth is -77.7% (active) in assay [1]; -100% (active) in assay [7]; -92.7% (active) in assay [3]; -73.7% (active) in assay [4]; -97.5% (active) in assay [5]; -93% (active) in assay [8]. The growth in assay [6] was -95.8% (active).

For the origin of these results see PubChem BioAssay (NCI).
